The values that follow come from PubChem BioAssay (NCI).

This is part of a sample that, as a whole, favours compounds with a hit. Of some 83,000 tested, about 20% had one in any assay.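 Growth was measured after 48 h exposure to one concentration of compound in 96-well plates. Values under 10 count as active.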 Values without a mark were called inactive. Activity calls are given as the source filed them.

In the assay the test system is HL-60(TB) leukemia. In words: NCI-60 one-dose screen, 48 h (100 = growth as untreated, 0 = no growth, -100 = all killed). To be noted: 10 µM unless noted.
As for `Cc1cc2nc(-c3c(N)ncc(C#N)c3-c3ccc(Cl)cc3)[nH]c2cc1C`, the growth was 89.5%. To `Nc1ncc(-c2ccc3ncnc(N4CCc5cc(F)c(Cl)cc54)c3c2)cn1` belongs 56.5%. To `COc1ccc(-c2nc3sccn3c2-c2cc(-c3cc(OC)c(OC)c(OC)c3)on2)cc1` belongs 23.5%; to `O=c1c2cc(Cl)ccc2oc2ccc(OCCCCCN3CCCCC3)cc12`, 38.5%; to `C=C(C)[C@@H]1CC[C@]2(C(=O)Nc3ccccn3)CC[C@]3(C)[C@H](CC[C@@H]4[C@@]5(C)CCCNC(C)(C)[C@@H]5CC[C@]43C)[C@@H]12`, -38.1% (active).

In the case of `CC(=O)c1cc(C(=O)c2ccc3c(c2)Sc2ccccc2N3)c2cc(C)ccn12`, the growth was 2.96% (active). For `O=C(O)/C(=C/c1ccc(O)cc1)c1ccccc1`, the growth was 96%.

As for `Cc1cccc(C)c1Nc1nnc(-c2ccc(F)cc2)o1`, the growth was 99.9%. With `COc1ccc(/C=c2/c(=O)[nH]c3nc4sc(C)c(C)c4c(=O)n23)cc1`, the growth was 71.8%.

As to `Cc1cccc(NC(=O)c2sc3nc4c(cc3c2N)C(=O)CCC4)c1`, the growth is 6.14% (active).

In the case of `N#Cc1ccc(O)c(C2=NCC(c3cccc(Oc4ccccc4)c3)O2)c1` (stereo not given), the growth is -8.73% (active). To `O=C1NCC2CCCC1C2` (stereo not given) belongs 98.6%; to `COc1cc2c(c(OC)c1OC)-c1ccc(SC)c(=O)cc1[C@@H](NC1OC(CO)C(O)C(O)C1O)CC2` (stereo not given in full), -38.6% (active). To `Fc1ccccc1-c1cnn2cc(-c3ccccc3)cnc12` belongs 98.6%. To `Cc1ccc(Nc2ccc(Nc3ccc(C)cc3)c3c2C(=O)c2cccc(O)c2C3=O)cc1` belongs 94.3%.
